Source: PubChem BioAssay (NCATS)
Results filed as inconclusive are left out. Activity calls are given as the source filed them. The call rests on the fitted dose curve; in most records, active means well fitted cell-killing curve with a large enough effect; inconclusive means small, poorly fitted or top-dose-only effect; inactive means no such curve, though single readings can be large or run the other way.

assay: qHTS of pediatric cancer cell lines to identify multiple opportunities for drug repurposing: Primary screen for NB-EBc1 cells (AID 1347095); settings: NB-EBc1 neuroblastoma viability, CellTiter-Glo luminescence, 48 h; series mostly up to 46 µM
In short: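 CRCs from 8- or 11-point titrations (lowest final 0.59 nM NPC, 0.78 nM MIPE). Cell viability: CellTiter-Glo after 48 h incubation, 15 min room-temperature development, luminescence imaging.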
Potency means the concentration at half of the fitted maximal effect.

Row | Compound | Potency
1 | CNC(=O)CN1CCC(Oc2cc3c(Nc4cccc(Cl)c4F)ncnc3cc2OC)CC1 | 6.6 nM (active)
2 | COc1cc2nccc(Oc3ccc(NC(=O)C4(C(=O)Nc5ccc(F)cc5)CC4)cc3)c2cc1OC | 743 nM (active)
3 | Cc1ccc(C(N)=O)cc1Nc1nccc(-c2cn(C(C)C)c3cnccc23)n1 | 4180 nM (active)
4 | Cc1cc(Nc2cc(CN3CCOCC3)c3nc(C)c(Cc4ccc(Cl)cc4F)n3n2)n[nH]1 | 4180 nM (active)
5 | CC=CC1=C(C(=O)O)N2C(=O)[C@H](NC(=O)[C@H](N)c3ccc(O)cc3)[C@@H]2SC1 | inactive
6 | COC(=O)[C@]12CCC(C)(C)C[C@@H]1[C@@H]1C(=O)C=C3[C@@]4(C)C=C(C#N)C(=O)C(C)(C)[C@@H]4CC[C@@]3(C)[C@]1(C)CC2 | 264 nM (active)
7 | CNc1nccc(-c2cccnc2Oc2cc(C(=O)Nc3cccc(C(F)(F)F)c3)ccc2C)n1 | 3320 nM (active)
8 | O=C(O)c1ccc2c(c1)nc(Nc1cccc(Cl)c1)c1ccncc12 | 2350 nM (active)
9 | CC(C)C[C@H](NC(=O)CNC(=O)c1cc(Cl)ccc1Cl)B(O)O | 526 nM (active)
10 | COc1cc2c(cc1-c1c(C)noc1C)ncc1[nH]c(=O)n([C@H](C)c3ccccn3)c12 | 16600 nM (active)
11 | COc1cc(=C2C=c3ccccc3=N2)[nH]c1=Cc1[nH]c(C)cc1C | 743 nM (active)
12 | Cc1cn2cc(C(=O)N(C)CCO)cc(N[C@@H]3CCOc4cccc(C)c43)c2n1 | inactive
13 | CC(NCc1ccc2c(c1)nc(NC(=O)c1ccc(-c3cn[nH]c3)s1)n2CC(C)(C)O)C(C)(C)C (stereo unspecified) | 418 nM (active)
14 | O=C(Cc1ccc(-c2ccc(OCCN3CCOCC3)cc2)cn1)NCc1ccccc1 | 14.8 nM (active)
15 | COc1cc2ncn(-c3cc(OCc4ccccc4C(F)(F)F)c(C(N)=O)s3)c2cc1OC | 4690 nM (active)
16 | Cn1cncc1[C@@](N)(c1ccc(Cl)cc1)c1ccc2c(c1)c(-c1cccc(Cl)c1)cc(=O)n2C | 11800 nM (active)
17 | CN(C)CC=CC(=O)Nc1cc2c(Nc3ccc(F)c(Cl)c3)ncnc2cc1O[C@H]1CCOC1 | 9350 nM (active)
18 | O=C(Nc1cc(C(F)(F)F)cc(C(F)(F)F)c1)c1cc(Cl)ccc1O | 296 nM (active)
19 | Nc1nc(-c2nn(Cc3ccccc3F)c3ncccc23)nc(N)c1N1CCOCC1 | inactive
20 | COc1cc(OC2CCN(C)CC2)ccc1Nc1ncc2c(n1)n(C1CCCC1)c(=O)n2C | 8330 nM (active)
21 | COc1cc2c(Oc3ccc4[nH]c(C)cc4c3F)ncnc2cc1OCCCN1CCCC1 | 4180 nM (active)
